Test results taken from PubChem BioAssay.
Values joined by “and” are separate entries in the source; they are usually repeats but may differ in a detail not shown here. Equal entries are not always repeated. Active and inactive are the calls of the source.

Tests used:
[1] = compound effects on lung adenocarcinoma cell viability – A549, calcein-AM fluorescence, 48 h, basal, profiling panel (AID 1162); settings: higher = more signal
[2] = compound effects on differentiated 3T3-L1 adipocyte viability – cell-based, 3T3-L1 adipocytes, calcein-AM fluorescence, 48 h, basal, profiling panel (AID 1163); settings: 3T3-L1 adipocytes viability, higher = more signal
[3] = compound effects on hepatocellular carcinoma cell viability – HepG2, calcein-AM fluorescence, 48 h, basal, profiling panel (AID 1164); settings: higher = more signal
[4] = compound effects on multiple myeloma cell viability – MM1S, calcein-AM fluorescence, 48 h, basal, profiling panel (AID 1165); settings: higher = more signal;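 note: viability of MM1S multiple myeloma cells under basal unstimulated conditions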
[5] = calcein-AM signal in unstimulated myeloma cells – cell-based, calcein-AM fluorescence, 48 h, PK04 Diversity Set, profiling panel (AID 1166); settings: RPMI8226 myeloma viability, higher = more signal;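 note: cells grown under basal conditions without added stimulus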
[6] = JC-1 mitochondrial signal, unstimulated HepG2 cells – cell-based, JC-1 fluorescence, 24 h, 100 nL compound, profiling panel (AID 1167); settings: HepG2 mitochondrial potential, higher = more signal
[7] = JC-1 mitochondrial signal, unstimulated adipocytes – cell-based, JC-1 fluorescence, 3T3-L1 adipocytes, 24 h, 100 nL compound, profiling panel (AID 1168); settings: JC-1 mitochondrial fluorescence, higher = more signal, called active from +8 up or from −8 down
[8] = JC-1 mitochondrial signal, unstimulated myeloma cells – cell-based, JC-1 fluorescence, RPMI8226, 24 h, 100 nL compound, profiling panel (AID 1169); settings: JC-1 mitochondrial potential fluorescence, higher = more signal
[9] = JC-1 mitochondrial signal, unstimulated MM1S myeloma – cell-based, JC-1 fluorescence, 24 h, 100 nL compound, profiling panel (AID 1170); settings: MM1S mitochondrial potential, higher = more signal
[10] = resazurin metabolic signal in A549 cells – cell-based, resazurin fluorescence, 24 h, PK04 Diversity Set, profiling panel (AID 1171); settings: A549 viability, higher = more signal, called active from +8 up or from −8 down
Note: test concentration not given here.

SMILES	z-score [1]	z-score [2]	z-score [3]	z-score [4]	z-score [5]	z-score [6]	z-score [7]	z-score [8]	z-score [9]	z-score [10]
C#CCCCON=C1C[C@@H](O)[C@@H](O)[C@@H]2[C@@H]3C(=O)N(C4CCCCC4)C(=O)[C@@H]3CC[C@H]12	-0.0446	-0.277	1.15	0.471	-0.584	0.289	0.201 (inactive)	0.515	-0.353	0.108 (inactive)
C=CCN(CCCCC)C(=O)C1N(CCCCCCO)C(=O)C2C(C(=O)O)C3C=CC21O3 (stereo not given)	-0.681 and -0.373	-0.573 and -0.412	0.122 and 0.657	1.6 and 0.379	0.0447 and -0.164	-0.649 and -0.526	-0.2 (inactive) and 0.409 (inactive)	0.15 and 0.0486	0.702 and -0.254	-0.66 (inactive) and -0.379 (inactive)
C=CCN(C(=O)C1N(c2c(Cl)cccc2CO)C(=O)C2C(C(=O)O)C3C=CC21O3)C(C)(C)C (stereo not given)	-0.875 and 0.96	0.766 and -0.202	0.613 and 1.78	0.64 and 1.54	-0.224 and -0.394	-0.536 and 0.627	-1.27 (inactive) and 1.46 (inactive)	-0.153 and 0.828	0.0478 and 1.11	-0.289 (inactive) and 0.361 (inactive)
CC(C)C(=O)N[C@@H]1CCCN1C(=O)C=Cc1ccccc1	0.516	0.709	0.546	0.391	-0.463	-0.201	-0.481 (inactive)	0.119	0.304	-0.123 (inactive)
COc1ccc(COC(=O)NN=C2C[C@@H](O)[C@@H](O)[C@@H]3[C@@H]4C(=O)N(C(C)(C)C)C(=O)[C@@H]4CC[C@H]23)cc1	0.894	0.377	0.89	-0.156	0.0186	-0.206	1.14 (inactive)	0.704	-0.527	-0.581 (inactive)
CCOC(=O)C[C@H]1[C@H](OC(=O)c2ccccc2-c2ccccc2)[C@@H](NC(=O)c2ccccc2)c2cc(OCCCO)ccc2N1C(=O)c1ccc2ccccc2n1	0.916 and -0.393	0.804 and -0.0181	0.694 and 1.01	0.175 and -1.55	-0.749 and -0.483	0.733 and 1.5	0.408 (inactive) and 0.209 (inactive)	-1.08 and 0.127	-0.627 and 0.14	0.65 (inactive) and 0.579 (inactive)
C=CC[C@@H](O)c1ccc(O)c2ccccc12	0.292 and 0.405	-0.0851 and -0.0172	0.23 and -0.354	-2.77 and -2.68	-3.06 and -4.28	-2.14 and -2.66	0.0544 (inactive) and -0.0565 (inactive)	-0.887 and -0.994	-1.63 and -1.56	-0.308 (inactive) and -0.572 (inactive)
C=CC[C@H](O)c1ccc(OCCO)cc1	-0.168 and -0.248	-0.219 and -0.258	-0.267 and 0.456	0.842 and -1.08	-0.252 and -0.209	-0.301 and -0.603	-0.315 (inactive) and 0.251 (inactive)	-0.0607 and 0.117	0.319 and -0.662	-0.233 (inactive) and -0.884 (inactive)
C=CCN(Cc1ccccc1)C(=O)C1N(CCOCCO)C(=O)C2C(C(=O)O)C3C=CC21O3 (stereo not given)	0.457 and -0.65	1 and 0.0853	-0.475 and -1.46	0.443 and 1.02	0.953 and -1.25	0.341 and -0.0276	0.978 (inactive) and -0.925 (inactive)	0.747 and 0.0424	1.26 and -0.0145	-0.474 (inactive) and 0.0887 (inactive)
COC(=O)C1=C(C)N(Cc2ccccc2)C2=C3C(=O)N(c4ccccc4)C(=O)[C@@H]3[C@@](O)(C(=O)OC)C(=O)N2[C@@H]1c1ccccc1	1.52 and 2.18	0.0671 and 1.01	0.286 and -0.126	-0.532 and 0.354	0.585 and 1.26	0.889 and 1.68	0.143 (inactive) and 1.26 (inactive)	-0.87 and -0.111	0.702 and 0.136	0.497 (inactive) and 0.767 (inactive)
CCOC(=O)C[C@H]1[C@H](OC(=O)c2ccccc2-c2ccccc2)[C@@H](NC(=O)Cc2ccc(OC)cc2)c2cc(OCCCO)ccc2N1C(=O)Cc1ccc(OC)cc1	0.615 and 0.158	1.92 and 0.0868	-0.0677 and -0.11	0.902 and -0.0317	0.869 and -0.427	3.07 and 0.376	0.491 (inactive) and 0.191 (inactive)	0.846 and -0.309	1.46 and 0.00765	0.615 (inactive) and 0.786 (inactive)
COC(=O)C1=C(C)N(Cc2ccccc2)C2=C(C(C)=O)C[C@@](O)(C(=O)OC)C(=O)N2[C@@H]1c1ccccc1	-0.112 and 0.965	0.501 and 0.0527	-0.491 and 0.55	1.11 and 0.699	-0.0117 and 1	0.931 and 0.372	0.227 (inactive) and -0.00623 (inactive)	0.689 and -0.71	-0.16 and -0.174	1.25 (inactive) and 1.03 (inactive)
CC(C)OC(=O)C=C1C[C@@H](c2cccc(C(F)(F)F)c2)O[C@@H](c2cccc(C(F)(F)F)c2)O1	0.133 and 0.343	-0.425 and 0.279	0.957 and 0.258	-0.499 and -1	-0.195 and -0.167	-0.447 and 0.606	0.297 (inactive) and 0.121 (inactive)	-0.897 and -0.238	-3.24 and -1.09	0.308 (inactive) and 1 (inactive)
C=C[C@H](C)[C@H](O)c1ccc(O)c2ccccc12	0.0619 and 0.429	0.114 and -0.0793	-0.461 and 0.756	-2.53 and -2.69	-0.233 and -0.17	-1.28 and -0.0285	-0.193 (inactive) and 1.11 (inactive)	-1.01 and 0.71	-1.76 and 0.307	-0.52 (inactive) and -0.539 (inactive)
